Molecules are shown by their SMILES. Unmarked numbers belong to inactive results. How the calls were made is not given here.

The test deals with L-lactate dehydrogenase (Plasmodium falciparum (isolate CDC / Honduras)) (UniProt Q27743). Nature of the test: PfLDH activity inhibition – cell lysate, 3D7 strain, counter-screen for P. falciparum growth inhibition project (AID 2304).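 Further: 0% = vehicle and 100% = reference inhibitor.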 The conditions noted are these: P. falciparum 3D7 crude extract, LDH APAD/NBT absorbance; at 2 µM; hits give high values.
Sequence of L-lactate dehydrogenase (Plasmodium falciparum (isolate CDC / Honduras)) (Q27743 whole entry, looked up): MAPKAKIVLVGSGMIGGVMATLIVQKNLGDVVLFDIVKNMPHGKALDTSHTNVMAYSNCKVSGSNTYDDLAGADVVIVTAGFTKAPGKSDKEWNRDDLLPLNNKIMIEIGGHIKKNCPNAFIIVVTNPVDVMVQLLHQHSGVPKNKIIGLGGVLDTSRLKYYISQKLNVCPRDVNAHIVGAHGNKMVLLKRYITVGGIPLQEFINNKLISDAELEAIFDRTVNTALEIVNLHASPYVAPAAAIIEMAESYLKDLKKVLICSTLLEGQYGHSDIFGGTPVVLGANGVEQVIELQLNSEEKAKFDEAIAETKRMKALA
As for `COc1cc(OC)cc(C(=O)Nc2ccc(Nc3nc(C)cc(N(C)C)n3)cc2)c1`, the inhibition is 1%.

Turning to `Cc1ccc(C=C2SC(=Nc3ccccc3)NC2=O)c(C)c1`, the inhibition was -2%.

Take `CC(C)(C)c1nn(-c2ccccc2)c2[nH]c(=O)c(CNCc3ccc4c(c3)OCO4)cc12`: the inhibition is 3%.

As for `Cc1[nH]nc2cc(Nc3nccc(Nc4ccc(Oc5ccccc5)cc4)n3)ccc12`, the inhibition is -7%.

For `Cc1cc(Nc2ccc(OCc3ccccc3Cl)cc2)c2cc(Cl)ccc2n1`, the inhibition is 5%.

Take `O=C(NCCc1cccc(F)c1)c1cc(Br)cc(N2CCN(c3ccncc3)CC2)c1`: the inhibition was 0%.

Consider `COC(=O)/C=C/c1ccc(CCC(C)NCC(O)c2cccc(Cl)c2)cc1` (stereo not given), for which the inhibition is 4%.

As for `O=[N+]([O-])c1ccc(C(O)CNCCc2ccccc2)cc1OCc1ccccc1` (stereo not given), the inhibition was -1%.

In the case of `Cc1sc2nc(CSc3ccccc3)nc(N3CCN(CC(=O)NC4CC4)CC3)c2c1C`, the inhibition was 1%.

In the case of `O=C(c1ccc(F)c2ccccc12)N1CCc2cc3nccc(N4CCN5CCC[C@H]5C4)c3cc21`, the inhibition is -5%.

As to `Cc1[nH]c2ccccc2c1C(=O)C(C)Sc1n[nH]c(-c2ccccc2Br)n1` (stereo not given), the inhibition is -3%.

On to `CN(C)CCCOc1cc(NC(=O)Nc2ccc(-c3ccncc3)c3ccccc23)ccc1I`, for which the inhibition was 1%.

As to `CC[C@H](C)CNC(=O)c1cncc(-c2ccc(CNCC3CNCCCO3)cc2)c1` (stereo not given in full), the inhibition was -1%.

As to `Cc1cnc(C(=O)Nc2cccc(-c3cccc(-c4nc5ccc(F)cc5[nH]4)c3)c2)cn1`, the inhibition is -1%.

In the case of `O=C(NCc1cc2c(cc1Cl)OCO2)c1ccc(CNC2CCN(Cc3ccccc3)CC2)cc1`, the inhibition was -3%.

Take `CCN1CCN(Cc2c(O)ccc3c(=O)c(Oc4cc(C)cc(C)c4)c(C(F)(F)F)oc23)CC1`: the inhibition is 3%.

As to `O=S(=O)(c1ccc(OCc2ccc(Cl)cc2)cc1)c1cc2c(cc1OCc1ccccc1)CCN(CC1CC1)CC2`, the inhibition is -3%.

With `CC(C)CC(=O)Nc1cc(=O)[nH]c2nc(-c3ccccc3)nn12`, the inhibition is -6%.

For `COc1ccc(-c2ccc(NC(=O)c3ccc(F)cc3)cc2)cc1CN1CCCN(C)CC1`, the inhibition is -2%.

As for `CC(C)(C)c1ccc(CNC(=O)c2ccc(-c3nc4ccc(C(C)(C)C)cc4[nH]3)cc2)cc1`, the inhibition was 3%.

Take `COc1ccccc1C1CCN(C2CCC(NC(=O)/C=C/c3cccc(C(F)(F)F)c3)CC2)CC1` (stereo not given): the inhibition was -3%.

Turning to `COC(=O)c1ccc(-c2ccc(C(=O)NCC3CCN(c4nc(N)c5cc(OC)c(OC)cc5n4)CC3)cc2)cc1`, the inhibition is -4%.

As for `COc1nc2c(CCN3CC[C@H](NCc4ccc5c(c4)NC(=O)CO5)[C@H](O)C3)c(Cl)cnc2cc1F`, the inhibition was -3%.

Consider `CCCCCC1c2[nH]c3ccccc3c2CCN1C(=O)OCc1ccccc1` (stereo not given), for which the inhibition is -3%.

In the case of `CCC[C@@H]([C@@H](CC1CCCCC1)C(=O)N[C@H](C(=O)Nc1nccs1)C(C)(C)SCCNC(=O)OCc1ccccn1)N(O)C=O`, the inhibition is -5%.

`N=c1c(C(=O)NCc2ccccc2)cc2c(=O)n3ccccc3nc2n1CCc1ccccc1`: the inhibition was -6%.

For `CN(CCCCCN1CCC(NC(=O)Nc2ccc(Oc3ccccc3)cc2)C1)C(=O)/C=C/c1ccc(Cl)c(Cl)c1` (stereo not given), the inhibition is -2%.

For the compound `Cc1noc(C)c1-c1cccc(CNCc2ccc(-c3ccc(-c4nc5c(C)cccc5[nH]4)cc3)cc2)c1`, the inhibition is 5%.

As for `CCN(CC)CCN(Cc1ccc(-c2ccc(C(F)(F)F)cc2)cc1)C(=O)Cn1cc(CCCc2cccc(F)c2F)c(=O)c2ccccc21`, the inhibition is -4%.

In the case of `COC(=O)c1c(NC(=O)c2cccc(C(F)(F)F)c2)sc2c1CCN(Cc1ccccc1)C2`, the inhibition was 0%.

Regarding `O=C(Nc1cccc(-c2ccc(-c3nc4ccc(C(F)(F)F)cc4[nH]3)s2)c1)c1ccncc1`, the inhibition was -13%.

Turning to `CN(C)CCCOc1ccc(CCNCc2cccc(Oc3ccc(Cl)cc3)c2)cc1`, the inhibition is -4%.

On to `COc1cc2ccccc2cc1CNCCCCCCNCc1cc2ccccc2cc1OC`, for which the inhibition was 6%.

For `COc1ccc(C(=O)CCC(=O)N(Cc2ccc(-c3ccc(CNCCc4ccc(S(C)(=O)=O)cc4)cn3)cc2)Cc2ccc3c(c2)OCO3)cc1F`, the inhibition was 3%.

`CCN1CCCC1CN(Cc1ccc(-c2ccc(C(F)(F)F)cc2)cc1)C(=O)Cn1c(CCc2cccc(F)c2F)nc(=O)c2ccccc21` (stereo not given): the inhibition was 2%.

On to `O=C(NCCCCCN1CCC(c2c[nH]c3ccccc23)CC1)c1ccc(Cl)c(Cl)c1`, for which the inhibition was -2%.

With `CCCCCCCn1c(=N)n(CC(O)c2ccc(Cl)c(Cl)c2)c2ccccc21` (stereo not given), the inhibition is 2%.

Consider `O=C(Nc1cccc(C(F)(F)F)c1)c1cccc2[nH]c(C(F)(F)F)nc12`, for which the inhibition was -7%.

`Cc1cccc2[nH]c(-c3ccc(-c4ccc(NC(=O)c5cncn5C)cc4)s3)nc12`: the inhibition is 4%.

For the compound `Nc1c(Cl)cc(C(O)CNCCCCCOCCc2ccc3ccccc3n2)cc1Cl` (stereo not given), the inhibition is -1%.

For the origin of these results see PubChem BioAssay.
